Data taken from the supplement of paper PMC12645437, “Orthogonal IMiD-Degron Pairs Induce Selective Protein Degradation in Cells” (ACS Chemical Biology, 2025).
The full ranking holds about 8,300 sequences; the median of “log2 fold change of degron read counts, EGFP-low vs EGFP+ sorted cells (limma voom), compound-induced degradation” is about -1.1, and the highest 2% start at about 3.2. This is one part of a sample in which the highest values are shown more often than they occur.

T1: CRBN, Q96SW2
T1 chain: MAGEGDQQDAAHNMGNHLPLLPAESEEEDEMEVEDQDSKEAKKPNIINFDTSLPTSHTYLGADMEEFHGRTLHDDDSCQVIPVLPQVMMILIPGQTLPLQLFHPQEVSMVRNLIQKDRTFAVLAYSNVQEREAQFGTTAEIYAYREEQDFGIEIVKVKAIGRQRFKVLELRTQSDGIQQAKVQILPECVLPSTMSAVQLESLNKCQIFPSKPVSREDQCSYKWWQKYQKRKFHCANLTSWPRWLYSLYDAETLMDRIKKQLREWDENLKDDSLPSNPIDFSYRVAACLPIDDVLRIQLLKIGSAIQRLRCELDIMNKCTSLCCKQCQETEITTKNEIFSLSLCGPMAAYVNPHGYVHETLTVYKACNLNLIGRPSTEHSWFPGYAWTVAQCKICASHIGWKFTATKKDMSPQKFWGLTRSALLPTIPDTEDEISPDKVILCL


Biological target: T1, CRBN, Q96SW2
Experiment: log2 fold change of degron read counts, EGFP-low vs EGFP+ sorted cells (limma voom), compound-induced degradation; higher = more compound-induced degradation of the degron-EGFP fusion; degrons are variants of IKZF1/3 zinc finger 2; compound dose not given here
Details: Jurkat, 18 h
[1] = compound: compound 19 (5-tert-butyl-thalidomide)
[2] = compound: compound 22 (5-morpholino-thalidomide)
[3] = compound: compound 33 (diphenyl IMiD analogue)
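Note: pooled lentiviral library of zinc finger degron-EGFP fusions in mCherry-positive Jurkat cells, FACS-sorted after compound exposure, with degron abundance counted by next-generation sequencing.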

Sequence	log2 fold change of degron read counts [1]	log2 fold change of degron read counts [2]	log2 fold change of degron read counts [3]	log2 fold change of degron read counts (compound: thalidomide)
FLCDVCGAYFTQKGNLLRHIKL [46F_47L_49D_50V_52G_53A_54Y_55F_67L_, Q9UKT9]	-2.05	-2.41	-1.49	-1.52
FSCNVCGARFTQKGNLLRHIKL [46F_47S_49N_50V_52G_53A_54R_55F_67L_, Q9UKT9]	0.49	0.453	-1.03	-0.0608
FRCNQCGASFTQKGNLLRHIKL [46F_47R_49N_50Q_52G_53A_54S_55F_67L_, Q9UKT9]	-1.71	-2.14	-0.702	-1.17
FDCEICGREFTQKGNLLRHIKL [46F_47D_49E_50I_52G_53R_54E_55F_67L_, Q9UKT9]	-2.21	-2.29	-2.42	-2.31
FHCNVCGAQFTQKGNLLRHIKL [46F_47H_49N_50V_52G_53A_54Q_55F_67L_, Q9UKT9]	-0.612	0.00036	0.0621	-0.871
FCCPICGHNFTQKGNLLRHIKL [46F_47C_49P_50I_52G_53H_54N_55F_67L_, Q9UKT9]	-2.22	-2.17	-1.7	-1.28
FYCEQCGAHFTQKGNLLRHIKL [46F_47Y_49E_50Q_52G_53A_54H_55F_67L_, Q9UKT9]	-0.125	0.783	0.184	-1.6
FSCPICGANFTQKGNLLRHIKL [46F_47S_49P_50I_52G_53A_54N_55F_67L_, Q9UKT9]	2.46	1.78	1.97	1.54
FTCPICGANFTQKGNLLRHIKL [46F_47T_49P_50I_52G_53A_54N_55F_67L_, Q9UKT9]	0.0113	2.63	1.93	2.85
FDCPICGANFTQKGNLLRHIKL [46F_47D_49P_50I_52G_53A_54N_55F_67L_, Q9UKT9]	2.63	0.285	2.3	2.15
FECPICGANFTQKGNLLRHIKL [46F_47E_49P_50I_52G_53A_54N_55F_67L_, Q9UKT9]	0.136	-0.0311	2.92	3.27
FMCPICGANFTQKGNLLRHIKL [46F_47M_49P_50I_52G_53A_54N_55F_67L_, Q9UKT9]	-0.073	1.2	2.87	1.98
FLCPICGANFTQKGNLLRHIKL [46F_47L_49P_50I_52G_53A_54N_55F_67L_, Q9UKT9]	0.744	0.272	1.69	1.77
FVCPICGANFTQKGNLLRHIKL [46F_47V_49P_50I_52G_53A_54N_55F_67L_, Q9UKT9]	0.327	2.63	1.9	2.81
FNCPICGANFTQKGNLLRHIKL [46F_47N_49P_50I_52G_53A_54N_55F_67L_, Q9UKT9]	2.14	0.903	0.95	0.651
FYCPICGANFTQKGNLLRHIKL [46F_47Y_49P_50I_52G_53A_54N_55F_67L_, Q9UKT9]	3.19	3.46	2.38	1.52
FFCPICGANFTQKGNLLRHIKL [46F_47F_49P_50I_52G_53A_54N_55F_67L_, Q9UKT9]	2.81	3.66	1.86	1.33
FRCPICGANFTQKGNLLRHIKL [46F_47R_49P_50I_52G_53A_54N_55F_67L_, Q9UKT9]	-0.337	-0.426	1.12	1.57
FQCPICGANFTQKGNLLRHIKL [46F_47Q_49P_50I_52G_53A_54N_55F_67L_, Q9UKT9]	0.555	2.18	2.19	3.58
FHCPQCGAWFTQKGNLLRHIKL [46F_47H_49P_50Q_52G_53A_54W_55F_67L_, Q9UKT9]	-1.82	-2.04	-1.61	-2.14
FLCDICGAEFTQKGNLLRHIKL [46F_47L_49D_50I_52G_53A_54E_55F_67L_, Q9UKT9]	-0.631	-2.41	-1.1	-0.617
FDCDQCGAYFTQKGNLLRHIKL [46F_47D_49D_50Q_52G_53A_54Y_55F_67L_, Q9UKT9]	-2.22	-2.78	-2.57	-2.51
FICPICGANFTQKGNLLRHIKL [46F_47I_49P_50I_52G_53A_54N_55F_67L_, Q9UKT9]	-0.552	2.74	2.01	2.63
FWCPICGANFTQKGNLLRHIKL [46F_47W_49P_50I_52G_53A_54N_55F_67L_, Q9UKT9]	2.99	3.64	1.91	1.51
FACPICGANFTQKGNLLRHIKL [46F_47A_49P_50I_52G_53A_54N_55F_67L_, Q9UKT9]	3.04	1.85	1.61	1.07
LTCEICGFGCTQKGNLLRHIKL [46L_47T_49E_50I_52G_53F_54G_55C_67L_, Q9UKT9]	0.777	1.03	0.337	1.18
FHCPICGAYFTQKGNLLRHIKL [46F_47H_49P_50I_52G_53A_54Y_55F_67L_, Q9UKT9]	2.3	1.96	1.93	0.872
FNCNQCGHKFTQKGNLLRHIKL [46F_47N_49N_50Q_52G_53H_54K_55F_67L_, Q9UKT9]	-2.94	-2.21	-2.62	-2.32
